Laboratory results reported in PubChem BioAssay (EPA / NIEHS).
Active and inactive are the calls of the source. Rule for the calls: active = hit-call score of the fitted dose curve at least 0.9, where 1 is the maximum; inactive = score below 0.9.

Experiment: ATG_TCF_b_cat_CIS: Attagene CIS-FACTORIAL HepG2 Assay for human T-Cell-Factor with beta-catenin (TCF/b-cat) (AID 2282965)
Conditions: HepG2 TCF/beta-catenin cis-reporter transcription, actives raise or lower the signal
Procedure, shortened: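 Endogenous transcription factor activity is captured through cis-promoter reporter constructs transiently introduced into human HepG2 liver cells. Induced reporter mRNA is measured after 24 h and fitted bidirectionally relative to DMSO.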

Compound | outcome | AC50
CC(C)C(=O)OCc1ccccc1 | inactive | –
OCC1CCCO1 (configuration not stated) | inactive | –
CN(C)C(C)(C)CO | inactive | –
NC(=O)C(F)(F)C(F)(F)C(F)(F)F | inactive | –
F[Si-2](F)(F)(F)(F)F | inactive | –
c1ccc(C[P+](c2ccccc2)(c2ccccc2)c2ccccc2)cc1 | inactive | –
CCOCOCC | inactive | –
C=CCOC(=O)CC(C)C | inactive | –
O=S(=O)(O)CCC(F)(F)C(F)(F)C(F)(F)C(F)(F)F | inactive | –
CC(=O)C=O | inactive | –
Cc1cccc(C)n1 | inactive | –
COCCOCCC[Si](C)(O[Si](C)(C)C)O[Si](C)(C)C | – | 33.4 µM (active)
CCOC(=O)C1CC(=O)C(=C(O)C2CC2)C(=O)C1 (configuration not stated) | inactive | –
NC(O)(C(F)(F)F)C(F)(F)F | inactive | –

Experiment: ATG_TAL_CIS: Attagene CIS-FACTORIAL HepG2 Assay for human TAL Basal Promoter (AID 2282966);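 note: background control endpoint measuring basal TAL promoter reporter mRNA not a specific factor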
Conditions: HepG2 Attagene cis-factorial TAL promoter reporter; actives raise or lower the signal
Procedure, shortened: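 Transiently transfected HepG2 (cis-regulated reporter units), 24 h treatment, mRNA read by fluorescent CE after RT-PCR; bidirectional fit, DMSO baseline.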

Compound | outcome | AC50
O=c1[nH]cccc1O | inactive | –
CCC(C)CO (configuration not stated) | inactive | –
O=C(c1ccccc1)c1ccc(O)cc1O | inactive | –
CC(C)OC=O | inactive | –
CCCCCCCC/C=C\CCCCCCCC(=O)OCC(O)CO (configuration not stated) | inactive | –
C#CC(O)CCC (configuration not stated) | inactive | –
O=C(Cl)c1ccc(Cl)cc1Cl | inactive | –
CCOC(OCC)OCC | inactive | –
CCOCN(C(=O)CS(=O)(=O)O)c1c(C)cccc1CC | inactive | –
OCC(F)(F)C(F)(F)C(F)(F)C(F)(F)C(F)(F)C(F)(F)CO | inactive | –
C[Si](C)O[Si](C)C | inactive | –
O=C1C=CC(=O)N1c1ccc(Cc2ccc(N3C(=O)C=CC3=O)cc2)cc1 | – | 56.8 µM (active)
CC(=O)CCC(C)C | inactive | –
COCCC(=O)OC | inactive | –
CCCC(=O)OCC(COC(=O)CCC)OC(=O)CCC | inactive | –
O=c1cccc[nH]1 | inactive | –
CC(C)OC(=O)COc1ccc(Cl)cc1Cl | inactive | –
CCCCCCCCCCCCCC[P+](CCCC)(CCCC)CCCC | inactive | –
CCN=C1C=CC(=C(c2ccc(N(CC)CC)cc2)c2ccc(N(CC)CC)cc2)c2ccccc21 | inactive | –

Compound | outcome | AC50
C=CC(=O)OCCC(F)(F)C(F)(F)C(F)(F)C(F)(F)F | inactive | –
CO[Si](C)(CCC(F)(F)C(F)(F)C(F)(F)C(F)(F)C(F)(F)C(F)(F)F)OC | inactive | –
CCN=c1cc2oc3cc(NCC)c(C)cc3c(-c3ccccc3C(=O)OCC)c-2cc1C | inactive | –
CC(=O)c1ccccc1N | inactive | –
O=C1c2c(O)ccc(Nc3ccc(CCO)cc3)c2C(=O)c2c([N+](=O)[O-])ccc(O)c21 | inactive | –
CC(C)C(=O)OCc1ccccc1 | inactive | –
OCC1CCCO1 (configuration not stated) | inactive | –
CN(C)C(C)(C)CO | inactive | –
NC(=O)C(F)(F)C(F)(F)C(F)(F)F | inactive | –
F[Si-2](F)(F)(F)(F)F | inactive | –
c1ccc(C[P+](c2ccccc2)(c2ccccc2)c2ccccc2)cc1 | inactive | –
CCOCOCC | inactive | –
C=CCOC(=O)CC(C)C | inactive | –
O=S(=O)(O)CCC(F)(F)C(F)(F)C(F)(F)C(F)(F)F | inactive | –
CC(=O)C=O | inactive | –
Cc1cccc(C)n1 | inactive | –
COCCOCCC[Si](C)(O[Si](C)(C)C)O[Si](C)(C)C | inactive | –
CCOC(=O)C1CC(=O)C(=C(O)C2CC2)C(=O)C1 (configuration not stated) | inactive | –
NC(O)(C(F)(F)F)C(F)(F)F | inactive | –
